# Inconclusive results are not listed. The source made the active and inactive calls. How the source made its calls: active means hit-call score of the fitted dose curve at least 0.9, where 1 is the maximum; inconclusive means response in the unintended direction; inactive means score below 0.9.
# Tests used:
# [1] = test system: rabbit Platelet Activating Factor Receptor (PAF), gene 100354046; assay: NVS_GPCR_rabPAF: NovaScreen (NVS) G Protein-Coupled Receptor Assay for rabbit Platelet Activating Factor Receptor (PAF) (AID 2283287)
# Summary of the method: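 Rabbit platelet membrane preparation; radioligand displacement read by filter-based scintillation counting 1 h after dosing, loss of signal versus DMSO. Primary screen in duplicate at 25 uM, actives followed up in concentration series.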
# [2] = molecular target: rat Serotonin, 5-Hydroxytryptamine Receptor 1 (5HT1), Non-Selective Binding, Htr1a (gene 24473) (UniProt P19327); assay: NVS_GPCR_r5HT1_NonSelective: NovaScreen (NVS) G Protein-Coupled Receptor Assay for rat Serotonin, 5-Hydroxytryptamine Receptor 1 (5HT1), Non-Selective Binding (AID 2283286)
# rat Serotonin, 5-Hydroxytryptamine Receptor 1 (5HT1), Non-Selective Binding, Htr1a (gene 24473), sequence (P19327 whole entry, looked up): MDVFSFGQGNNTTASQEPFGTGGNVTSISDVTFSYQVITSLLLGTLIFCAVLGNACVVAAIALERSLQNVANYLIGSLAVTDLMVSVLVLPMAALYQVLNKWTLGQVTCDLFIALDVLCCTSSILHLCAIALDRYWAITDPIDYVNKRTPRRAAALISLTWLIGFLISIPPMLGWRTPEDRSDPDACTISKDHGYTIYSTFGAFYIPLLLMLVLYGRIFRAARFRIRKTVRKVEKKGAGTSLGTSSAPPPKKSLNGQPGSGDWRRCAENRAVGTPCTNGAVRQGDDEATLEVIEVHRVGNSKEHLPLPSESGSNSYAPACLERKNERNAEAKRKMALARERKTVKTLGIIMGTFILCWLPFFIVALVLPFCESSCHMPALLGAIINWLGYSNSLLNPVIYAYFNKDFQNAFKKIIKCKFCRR
# Summary of the method: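 Rat cortical membranes, radioligand displacement, 1 h incubation, read by filter scintillation. Primary screen in duplicate at 25 uM. Hits (e.g. ≥30% inhibition) went to concentration-response up to 50 uM, fitted as loss of binding versus DMSO.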
# [3] = molecular target: human Opioid Receptor Mu (Opiate Mu), OPRM1 (gene 4988) (UniProt P35372); assay: NVS_GPCR_hOpiate_mu: NovaScreen (NVS) G Protein-Coupled Receptor Assay for human Opioid Receptor Mu (Opiate Mu) (AID 2283290);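 further: hits lower bound tracer signal versus DMSO meaning displacement of the ligand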
# human Opioid Receptor Mu (Opiate Mu), OPRM1 (gene 4988), sequence (P35372 whole entry, looked up): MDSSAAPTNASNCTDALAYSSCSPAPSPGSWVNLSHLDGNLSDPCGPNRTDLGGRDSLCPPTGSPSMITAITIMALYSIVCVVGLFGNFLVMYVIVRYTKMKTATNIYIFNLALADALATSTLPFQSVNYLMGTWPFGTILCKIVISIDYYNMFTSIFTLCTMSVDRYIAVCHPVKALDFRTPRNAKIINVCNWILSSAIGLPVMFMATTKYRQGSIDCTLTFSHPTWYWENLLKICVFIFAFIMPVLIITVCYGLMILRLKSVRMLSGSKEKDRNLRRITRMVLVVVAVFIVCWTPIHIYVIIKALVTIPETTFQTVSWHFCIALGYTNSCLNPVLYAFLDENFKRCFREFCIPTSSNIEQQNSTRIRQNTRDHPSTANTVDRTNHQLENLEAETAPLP
# Summary of the method: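 Radioligand displacement binding on membranes from CHO cells expressing the receptor, 2.5 h after dosing, filter-based scintillation counting; loss of signal vs DMSO baseline. Screened in duplicate at 25 uM, actives then run in concentration series.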
# [4] = molecular target: human Vasopressin 1A Receptor (V1A), AVPR1A (gene 552) (UniProt P37288); assay: NVS_GPCR_hV1A: NovaScreen (NVS) G Protein-Coupled Receptor Assay for human Vasopressin 1A Receptor (V1A) (AID 2283284)
# human Vasopressin 1A Receptor (V1A), AVPR1A (gene 552), sequence (P37288 whole entry, looked up): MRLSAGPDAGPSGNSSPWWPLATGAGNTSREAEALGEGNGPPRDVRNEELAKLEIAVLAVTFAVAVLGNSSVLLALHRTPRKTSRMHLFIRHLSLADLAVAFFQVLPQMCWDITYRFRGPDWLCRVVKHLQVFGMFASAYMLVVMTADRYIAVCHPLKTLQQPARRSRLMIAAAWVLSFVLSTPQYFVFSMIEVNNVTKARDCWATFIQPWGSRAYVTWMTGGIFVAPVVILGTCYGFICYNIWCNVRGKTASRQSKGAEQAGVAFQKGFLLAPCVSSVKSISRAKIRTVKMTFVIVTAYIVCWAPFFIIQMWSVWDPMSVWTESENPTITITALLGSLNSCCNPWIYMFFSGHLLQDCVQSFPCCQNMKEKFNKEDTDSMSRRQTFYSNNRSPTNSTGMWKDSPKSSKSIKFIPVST
# Summary of the method: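 Cell-free radioligand displacement on human platelet preparations, 1.5 h incubation, filter-based scintillation counting. Chemicals first tested in duplicate at 25 uM; actives then run in concentration-response up to 50 uM, loss of signal fitted against DMSO.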
# [5] = molecular target: human Opioid Receptor Delta 1 (Opiate D1), OPRD1 (gene 4985) (UniProt P41143); assay: NVS_GPCR_hOpiate_D1: NovaScreen (NVS) G Protein-Coupled Receptor Assay for human Opioid Receptor Delta 1 (Opiate D1) (AID 2283280)
# human Opioid Receptor Delta 1 (Opiate D1), OPRD1 (gene 4985), sequence (P41143 whole entry, looked up): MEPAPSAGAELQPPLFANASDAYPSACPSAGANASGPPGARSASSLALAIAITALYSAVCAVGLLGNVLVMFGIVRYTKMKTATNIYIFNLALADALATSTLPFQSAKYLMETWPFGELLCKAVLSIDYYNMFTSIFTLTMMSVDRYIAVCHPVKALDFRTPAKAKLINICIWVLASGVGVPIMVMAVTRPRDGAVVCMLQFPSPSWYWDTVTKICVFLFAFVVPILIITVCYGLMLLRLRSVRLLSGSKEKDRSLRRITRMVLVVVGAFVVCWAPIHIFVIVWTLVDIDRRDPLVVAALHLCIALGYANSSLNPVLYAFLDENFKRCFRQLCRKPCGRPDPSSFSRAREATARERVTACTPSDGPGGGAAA
# Summary of the method: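 Radioligand displacement on membranes from CHO cells expressing the receptor, read by filter scintillation counting 1 h after dosing. Duplicate single-point screen at 25 uM, then concentration series for actives; loss of signal versus DMSO.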
# [6] = molecular target: rat Adrenergic, Alpha 1, Non-selective Receptor (Adra1), Adra1a (gene 29412) (UniProt P43140); assay: NVS_GPCR_rAdra1_NonSelective: NovaScreen (NVS) G Protein-Coupled Receptor Assay for rat Adrenergic, Alpha 1, Non-selective Receptor (Adra1) (AID 2283289)
# Summary of the method: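 Rat forebrain membranes; radioligand displacement read by filter-based scintillation counting 1 h after dosing. Primary screen in duplicate at 25 uM; hits (e.g. ≥30% inhibition) rerun as concentration–response to 50 uM max. Fitted versus DMSO.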
# [7] = molecular target: guinea pig Serotonin, 5-Hydroxytryptamine Receptor 4 (5HT4), HTR4 (gene 100135548) (UniProt O70528); assay: NVS_GPCR_g5HT4: NovaScreen (NVS) G Protein-Coupled Receptor Assay for guinea pig Serotonin, 5-Hydroxytryptamine Receptor 4 (5HT4) (AID 2283294)
# guinea pig Serotonin, 5-Hydroxytryptamine Receptor 4 (5HT4), HTR4 (gene 100135548), sequence (O70528 whole entry, looked up): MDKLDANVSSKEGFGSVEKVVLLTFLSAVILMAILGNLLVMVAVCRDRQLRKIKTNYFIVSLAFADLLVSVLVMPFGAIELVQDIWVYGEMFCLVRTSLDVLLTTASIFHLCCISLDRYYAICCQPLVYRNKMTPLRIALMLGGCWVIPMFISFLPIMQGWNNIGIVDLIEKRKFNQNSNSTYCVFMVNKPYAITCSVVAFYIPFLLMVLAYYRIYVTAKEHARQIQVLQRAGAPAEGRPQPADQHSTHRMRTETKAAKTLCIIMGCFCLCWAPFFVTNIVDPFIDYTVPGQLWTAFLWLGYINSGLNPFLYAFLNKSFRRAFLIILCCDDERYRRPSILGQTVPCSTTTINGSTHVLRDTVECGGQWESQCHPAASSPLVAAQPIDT
# Summary of the method: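 Guinea pig striatal membranes; radioligand competitive displacement, filtration and scintillation counting after 1 h. Primary screen in duplicate at 25 uM; actives then tested in concentration series; loss of binding signal fitted relative to DMSO.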
# [8] = molecular target: rat Serotonin, 5-Hydroxytryptamine Receptor (5HT), Non-Selective Binding, Htr1a (gene 24473) (UniProt P19327); assay: NVS_GPCR_r5HT_NonSelective: NovaScreen (NVS) G Protein-Coupled Receptor Assay for rat Serotonin, 5-Hydroxytryptamine Receptor (5HT), Non-Selective Binding (AID 2283295)
# rat Serotonin, 5-Hydroxytryptamine Receptor (5HT), Non-Selective Binding, Htr1a (gene 24473), sequence (P19327 whole entry, looked up): as the sequence (P19327 whole entry, looked up) above
# Summary of the method: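 Radioligand displacement on rat cortical membranes, 1 h incubation, filter-based scintillation counting. Primary duplicates at 25 uM, actives retested in concentration series; loss of signal fitted against DMSO as baseline.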
# [9] = molecular target: rat Adrenergic Receptor, Alpha 2 (Adra2), Non-selective Binding, Adra2a (gene 25083) (UniProt P22909); assay: NVS_GPCR_rAdra2_NonSelective: NovaScreen (NVS) G Protein-Coupled Receptor Assay for rat Adrenergic Receptor, Alpha 2 (Adra2), Non-selective Binding (AID 2283299)
# Summary of the method: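 Rat cortical membranes, radioligand competitive displacement read by filter-based scintillation counting 1.25 hours after dosing. Primary screen in duplicate at 25 uM; actives followed up in concentration series.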
# [10] = molecular target: rat Corticotropin Releasing Factor Receptor (CRF), Crhr1 (gene 58959) (UniProt P35353); assay: NVS_GPCR_rCRF: NovaScreen (NVS) G Protein-Coupled Receptor Assay for rat Corticotropin Releasing Factor Receptor (CRF) (AID 2283300)
# rat Corticotropin Releasing Factor Receptor (CRF), Crhr1 (gene 58959), sequence (P35353 whole entry, looked up): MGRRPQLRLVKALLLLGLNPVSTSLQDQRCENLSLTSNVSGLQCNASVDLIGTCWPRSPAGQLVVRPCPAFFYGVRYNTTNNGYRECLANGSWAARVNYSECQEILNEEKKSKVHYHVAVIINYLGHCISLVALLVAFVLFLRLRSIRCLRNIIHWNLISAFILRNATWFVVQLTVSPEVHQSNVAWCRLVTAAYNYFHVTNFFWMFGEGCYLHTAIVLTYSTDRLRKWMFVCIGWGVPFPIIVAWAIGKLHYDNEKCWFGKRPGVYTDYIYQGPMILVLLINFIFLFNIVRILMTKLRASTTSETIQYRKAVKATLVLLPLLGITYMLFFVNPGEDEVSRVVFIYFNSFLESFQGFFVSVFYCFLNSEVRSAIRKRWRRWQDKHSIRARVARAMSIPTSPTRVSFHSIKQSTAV
# Summary of the method: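 Rat cortical membranes used as receptor source in a radioligand competitive displacement binding assay; scintillation read 2 h after dosing. Primary screen run in duplicate at 25 uM; loss of signal versus DMSO baseline indicates binding.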
# [11] = test system: 5-hydroxytryptamine receptor 2C (pig); assay: NVS_GPCR_p5HT2C: NovaScreen (NVS) G Protein-Coupled Receptor Assay for pig Serotonin, 5-Hydroxytryptamine Receptor 2C (5HT2C) (AID 2283288)
# Summary of the method: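 Pig choroid plexus membranes; radioligand competitive binding, filter-based scintillation counting, read 1 h after dosing. Primary screen in duplicate at 25 uM; actives then run as concentration series; loss of signal versus DMSO baseline.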
# [12] = molecular target: rat Adrenergic Receptor, Beta (Adrb), Non-selective Binding, Adrb1 (gene 24925) (UniProt P18090); assay: NVS_GPCR_rAdrb_NonSelective: NovaScreen (NVS) G Protein-Coupled Receptor Assay for rat Adrenergic Receptor, Beta (Adrb), Non-selective Binding (AID 2283298)
# rat Adrenergic Receptor, Beta (Adrb), Non-selective Binding, Adrb1 (gene 24925), sequence (P18090 whole entry, looked up): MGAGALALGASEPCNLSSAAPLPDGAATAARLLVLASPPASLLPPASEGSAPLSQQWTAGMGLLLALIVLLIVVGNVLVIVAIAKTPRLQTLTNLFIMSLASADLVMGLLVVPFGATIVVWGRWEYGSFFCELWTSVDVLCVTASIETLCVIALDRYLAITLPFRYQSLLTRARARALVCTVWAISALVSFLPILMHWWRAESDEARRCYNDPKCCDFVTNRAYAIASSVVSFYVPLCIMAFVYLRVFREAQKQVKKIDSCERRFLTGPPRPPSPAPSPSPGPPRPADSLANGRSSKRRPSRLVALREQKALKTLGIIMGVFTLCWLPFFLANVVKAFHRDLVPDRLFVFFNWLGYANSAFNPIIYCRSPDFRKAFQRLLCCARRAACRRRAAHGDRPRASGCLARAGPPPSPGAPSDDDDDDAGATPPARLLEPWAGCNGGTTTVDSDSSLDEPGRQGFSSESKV
# Summary of the method: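 Non-selective beta-adrenergic radioligand binding in rat cortical membranes, 1 h incubation, filter-based scintillation read-out. Primary screen 25 uM in duplicate; hits retested in concentration-response up to 50 uM, DMSO baseline.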
# [13] = test system: guinea pig Atrionatriuretic Peptide Receptor A (ANPA), gene 100135578; assay: NVS_GPCR_gANPA: NovaScreen (NVS) G Protein-Coupled Receptor Assay for guinea pig Atrionatriuretic Peptide Receptor A (ANPA) (AID 2283291)
# Summary of the method: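 Radioligand binding to guinea pig cerebellar membranes was measured after 1 h by filter-based scintillation counting. Chemicals were tested in duplicate at 25 uM, with hits run in concentration-response to a maximum of 50 uM. Binding loss was fitted against DMSO.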
# [14] = test system: rat Adrenergic, Alpha 1B Receptor (Adra1B), gene 24173; assay: NVS_GPCR_rAdra1B: NovaScreen (NVS) G Protein-Coupled Receptor Assay for rat Adrenergic, Alpha 1B Receptor (Adra1B) (AID 2283297)
# Summary of the method: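 Rat liver membranes, radioligand displacement with filter-based scintillation detection, 1 h incubation. Primary screen in duplicate at 25 uM; actives retested in concentration series; activity relative to DMSO.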
# [15] = molecular target: guinea pig Bradykinin Receptor B2 (BK2), BDKRB2 (gene 100135486) (UniProt O70526); assay: NVS_GPCR_gBK2: NovaScreen (NVS) G Protein-Coupled Receptor Assay for guinea pig Bradykinin Receptor B2 (BK2) (AID 2283292)
# guinea pig Bradykinin Receptor B2 (BK2), BDKRB2 (gene 100135486), sequence (O70526 whole entry, looked up): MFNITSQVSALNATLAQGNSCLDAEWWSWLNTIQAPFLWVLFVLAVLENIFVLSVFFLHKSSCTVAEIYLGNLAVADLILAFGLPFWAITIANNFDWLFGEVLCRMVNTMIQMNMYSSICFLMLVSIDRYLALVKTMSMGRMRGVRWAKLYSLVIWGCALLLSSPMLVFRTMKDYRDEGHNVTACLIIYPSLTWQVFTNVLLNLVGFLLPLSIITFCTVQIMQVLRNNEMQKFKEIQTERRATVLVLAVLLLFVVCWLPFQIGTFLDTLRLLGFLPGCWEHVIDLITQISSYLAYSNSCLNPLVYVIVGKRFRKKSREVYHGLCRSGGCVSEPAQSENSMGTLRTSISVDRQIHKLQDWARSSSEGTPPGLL
# Summary of the method: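 Radioligand displacement on guinea pig ileum membranes for 1 h, read by filter-based scintillation counting; loss of signal relative to DMSO. Compounds were screened in duplicate at 25 uM, and those passing the threshold were retested in concentration-response up to 50 uM.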
# [16] = molecular target: mouse Cholecystokinin, CCK1 Receptor (CCKA), Cckar (gene 12425) (UniProt O08786); assay: NVS_GPCR_mCCKAPeripheral: NovaScreen (NVS) G Protein-Coupled Receptor Assay for mouse Cholecystokinin, CCK1 Receptor (CCKA) (AID 2283285)
# mouse Cholecystokinin, CCK1 Receptor (CCKA), Cckar (gene 12425), sequence (O08786 whole entry, looked up): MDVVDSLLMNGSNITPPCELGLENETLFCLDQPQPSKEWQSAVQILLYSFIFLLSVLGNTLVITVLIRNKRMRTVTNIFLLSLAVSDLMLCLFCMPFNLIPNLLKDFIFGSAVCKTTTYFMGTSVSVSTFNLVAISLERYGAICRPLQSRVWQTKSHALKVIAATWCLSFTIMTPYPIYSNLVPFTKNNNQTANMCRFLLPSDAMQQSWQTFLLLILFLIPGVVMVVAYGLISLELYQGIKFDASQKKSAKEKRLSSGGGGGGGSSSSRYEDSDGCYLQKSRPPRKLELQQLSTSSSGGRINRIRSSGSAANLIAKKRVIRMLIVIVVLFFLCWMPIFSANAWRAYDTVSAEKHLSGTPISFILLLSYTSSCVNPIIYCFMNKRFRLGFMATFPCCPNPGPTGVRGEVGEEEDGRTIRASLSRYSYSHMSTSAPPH
# Summary of the method: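 Radioligand competitive displacement on mouse pancreatic membranes, 2 h incubation; filter-based scintillation counting, loss of signal versus DMSO. Single-concentration screen at 25 uM in duplicate, actives retested in concentration-response up to 50 uM.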
# [17] = molecular target: human Neurotensin Receptor (NTS), NTSR1 (gene 4923) (UniProt P30989); assay: NVS_GPCR_hNTS: NovaScreen (NVS) G Protein-Coupled Receptor Assay for human Neurotensin Receptor (NTS) (AID 2283279)
# human Neurotensin Receptor (NTS), NTSR1 (gene 4923), sequence (P30989 whole entry, looked up): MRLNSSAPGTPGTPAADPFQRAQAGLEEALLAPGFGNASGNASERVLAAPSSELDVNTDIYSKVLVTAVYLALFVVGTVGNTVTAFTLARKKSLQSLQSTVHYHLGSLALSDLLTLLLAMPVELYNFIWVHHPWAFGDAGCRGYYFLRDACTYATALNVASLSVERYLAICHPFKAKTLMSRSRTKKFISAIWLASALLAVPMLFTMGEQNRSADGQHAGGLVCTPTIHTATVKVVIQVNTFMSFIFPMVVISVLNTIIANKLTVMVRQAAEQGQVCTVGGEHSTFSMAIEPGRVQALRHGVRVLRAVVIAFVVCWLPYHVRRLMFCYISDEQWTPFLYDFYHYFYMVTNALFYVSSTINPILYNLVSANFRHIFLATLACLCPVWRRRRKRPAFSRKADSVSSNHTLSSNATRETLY
# Summary of the method: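 Radioligand displacement on human NTSR1 protein from CHO cells, cell-free, 1 h, filter-based scintillation counting. Primary screen at 25 uM in duplicate; hits rerun in concentration-response up to 50 uM.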
# [18] = molecular target: human Purinergic Receptor P2Y, P2RY1 (gene 5028) (UniProt P47900); assay: NVS_GPCR_hPY2: NovaScreen (NVS) G Protein-Coupled Receptor Assay for human Purinergic Receptor P2Y (AID 2283281)
# Summary of the method: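 Cell-free radioligand binding using U937-derived protein, 1 h after dosing, filter-based scintillation counting. Screened in duplicate at 25 uM; actives rerun as concentration-response up to 50 uM; loss of signal versus DMSO.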
# [19] = molecular target: human Orphanin, Opioid Related Nociceptin Receptor 1 (ORL1), OPRL1 (gene 4987) (UniProt P41146); assay: NVS_GPCR_hORL1: NovaScreen (NVS) G Protein-Coupled Receptor Assay for human Orphanin, Opioid Related Nociceptin Receptor 1 (ORL1) (AID 2283283)
# human Orphanin, Opioid Related Nociceptin Receptor 1 (ORL1), OPRL1 (gene 4987), sequence (P41146 whole entry, looked up): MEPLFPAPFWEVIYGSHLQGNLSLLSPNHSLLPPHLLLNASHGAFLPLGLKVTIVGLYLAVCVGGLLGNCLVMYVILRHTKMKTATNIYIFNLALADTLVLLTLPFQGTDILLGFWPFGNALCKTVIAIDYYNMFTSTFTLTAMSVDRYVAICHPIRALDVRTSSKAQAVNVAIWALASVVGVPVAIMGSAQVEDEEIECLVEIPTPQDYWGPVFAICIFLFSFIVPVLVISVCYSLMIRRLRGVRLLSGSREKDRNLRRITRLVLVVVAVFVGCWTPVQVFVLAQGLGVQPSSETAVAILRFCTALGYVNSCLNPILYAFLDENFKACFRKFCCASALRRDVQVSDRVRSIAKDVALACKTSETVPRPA
# Summary of the method: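 Filter-based radioligand displacement with receptor extracted from HEK293 cells, read 1 hour after dosing by scintillation counting. Duplicate single-point screen at 25 uM; qualifying chemicals then run in concentration-response to 50 uM, analysed relative to DMSO.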
smiles,measurement,setting,value
CC(C)Oc1cc(-n2nc(C(C)(C)C)oc2=O)c(Cl)cc1Cl,AC50,[1],9.82 µM (active)
CN(C)C(=S)SSC(=S)N(C)C,outcome,[2],inactive
same,AC50,[3],5.29 µM (active)
CCOc1cc(Oc2ccc(C(F)(F)F)cc2Cl)ccc1[N+](=O)[O-],outcome,[4],inactive
COc1ccc(C(c2ccc(OC)cc2)C(Cl)(Cl)Cl)cc1,outcome,[5],inactive
same,outcome,[6],inactive
same,outcome,[3],inactive
O=C(Nc1ccccc1)Nc1ccnc(Cl)c1,AC50,[3],6.97 µM (active)
same,AC50,[7],9.9 µM (active)
same,AC50,[8],17 µM (active)
same,AC50,[9],9.64 µM (active)
Oc1ccccc1-c1ccccc1,outcome,[7],inactive
CCNc1nc(Cl)nc(NC(C)C)n1,outcome,[10],inactive
CON(C)C(=O)Nc1ccc(Cl)c(Cl)c1,AC50,[11],25 µM (active)
same,AC50,[7],12.4 µM (active)
same,outcome,[12],inactive
COC(=O)C=C(C)OP(=O)(OC)OC,outcome,[13],inactive
CCOP(=S)(OCC)SCn1c(=O)oc2cc(Cl)ccc21,outcome,[5],inactive
same,AC50,[3],19.2 µM (active)
same,outcome,[14],inactive
O=C(O)c1nc(Cl)ccc1Cl,outcome,[15],inactive
C=CCC1=C(C)C(OC(=O)C2C(C=C(C)C)C2(C)C)CC1=O (stereo not given),AC50,[16],25 µM (active) [middle of 4 runs]
same,outcome,[11],inactive
same,outcome,[3],inactive
CNC(=S)S,outcome,[17],inactive
same,outcome,[18],inactive
same,AC50,[19],40.3 µM (active)
same,outcome,[1],inactive
same,outcome,[3],inactive
same,outcome,[10],inactive
N#CC(CCc1ccc(Cl)cc1)(Cn1cncn1)c1ccccc1 (stereo not given),outcome,[3],inactive
CCCC1COC(Cn2cncn2)(c2ccc(Cl)cc2Cl)O1 (stereo not given),AC50,[5],2.09 µM (active)
same,AC50,[1],14.4 µM (active)
same,AC50,[3],8.68 µM (active)
N#Cc1nn(-c2c(Cl)cc(C(F)(F)F)cc2Cl)c(N)c1S(=O)C(F)(F)F (stereo not given),outcome,[10],inactive

# — PubChem BioAssay (EPA / NIEHS)
